This note sets out measurements from PubChem BioAssay (EPA / NIEHS).

Inconclusive results are not listed. Activity calls are given as the source filed them. Rule for the calls, unless noted: active = hit-call score of the fitted dose curve at least 0.9, where 1 is the maximum; inactive = score below 0.9.

For assay [1], the target named is Estrogen-related receptor gamma (Homo sapiens) (UniProt P62508). Briefly: ATG_ERRg_TRANS: Attagene TRANS-FACTORIAL HepG2 Assay for human Estrogen-Related Receptor gamma (ERRg) (AID 2282977; active = hit-call score of the fitted dose curve at least 0.9, where 1 is the maximum;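 note: hits increase reporter signal over DMSO so potencies reflect activators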). The settings on record: HepG2 Attagene TRANS reporter, ERRg transactivation. In a few lines:
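HepG2 cells transiently transfected with multiplexed GAL4-UAS reporter units and chimeric NR-Gal4 constructs were exposed to test chemicals for 24 h. Reporter mRNA was measured by RT-PCR, 6-FAM primer extension, HpaI digestion and capillary electrophoresis; gain-of-signal versus DMSO.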

Assay [2] has as its target Glucocorticoid receptor (Homo sapiens) (UniProt P04150). Briefly: ATG_GR_TRANS: Attagene TRANS-FACTORIAL HepG2 Assay for human Glucocorticoid Receptor (GR) (AID 2282978; active = hit-call score of the fitted dose curve at least 0.9, where 1 is the maximum;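 note: activators score as hits since higher reporter transcript over DMSO is fitted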). Particulars: HepG2 Attagene TRANS GR reporter, mRNA transcription. The essentials:
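Measurement of GAL4-UAS-driven reporter mRNA in human HepG2 liver cells 24 h post-dosing, using RT-PCR with fluorescent labelling and capillary electrophoresis; the transfected constructs report exogenous NR-GAL4 chimera activity, fitted upward against DMSO.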

For assay [3], the target named is Bile acid receptor (Homo sapiens) (UniProt Q96RI1). The assay is described as follows: ATG_FXR_TRANS: Attagene TRANS-FACTORIAL HepG2 Assay for Farnesoid X Receptor (FXR) (AID 2282979; active = hit-call score of the fitted dose curve at least 0.9, where 1 is the maximum;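 note: hits raise reporter mRNA above DMSO so AC50 marks FXR activation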). Particulars: HepG2 Attagene TRANS FXR-GAL4 reporter transcription. In a few lines:
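Transient transfection of HepG2 with multiplexed GAL4-UAS reporter units; exogenous FXR-GAL4 chimera. Dose 24 h → TriZol RNA → oligo(dT) RT → PCR, 6-FAM primer extension, HpaI cut → CE. Gain vs DMSO.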

In assay [4] the target is Oxysterols receptor LXR-beta (Homo sapiens) (UniProt P55055). The assay is described as follows: ATG_LXRb_TRANS: Attagene TRANS-FACTORIAL HepG2 Assay for human Liver X Receptor beta (LXRb) (AID 2282981; active = hit-call score of the fitted dose curve at least 0.9, where 1 is the maximum). Particulars: HepG2 Attagene TRANS GAL4-LXRb reporter, mRNA. In a few lines:
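Gain-of-signal mRNA reporter endpoint, DMSO as negative control. Transiently transfected HepG2 cells carrying the NR-Gal4 chimera and GAL4-UAS reporter units were treated 24 h; transcripts quantified by RT-PCR and capillary electrophoresis fluorescence.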

Assay [5] has as its target Hepatocyte nuclear factor 4-alpha (Homo sapiens) (UniProt P41235). The assay is described as follows: ATG_HNF4a_TRANS: Attagene TRANS-FACTORIAL HepG2 Assay for human Hepatocyte Nuclear Factor 4 alpha (HNF4a) (AID 2282982; active = hit-call score of the fitted dose curve at least 0.9, where 1 is the maximum). Particulars: HepG2 HNF4a transactivation reporter, mRNA readout. In a few lines: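 Gain-of-signal mRNA induction, relative to DMSO vehicle, was read after 24 h compound treatment of HepG2 cells bearing transfected GAL4-UAS reporters. Detection used RT-PCR, 6-FAM primer extension and capillary electrophoresis.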

A short description of assay [6]: ATG_M_06_TRANS: Attagene TRANS-FACTORIAL HepG2 Assay for M06 Transcription Factor (Internal Marker) (AID 2282983; active = hit-call score of the fitted dose curve at least 0.9, where 1 is the maximum). The settings on record: HepG2 Attagene TRANS M06 internal marker reporter. In a few lines: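 Transfect HepG2 with MRTUs → dose compounds 24 h → isolate RNA, oligo(dT) RT → PCR with reporter primers → 6-FAM primer extension → HpaI digest → CE fragment analysis. Positive direction vs DMSO.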

Assay [7] is described as follows: ATG_M_32_TRANS: Attagene TRANS-FACTORIAL HepG2 Assay for M32 Transcription Factor (Internal Marker) (AID 2282984; active = hit-call score of the fitted dose curve at least 0.9, where 1 is the maximum;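 note: transcript level of a background control reporter unit measured by RT-PCR and capillary electrophoresis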). Particulars: HepG2 Attagene TRANS M32 internal marker reporter. In a few lines:
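Capillary electrophoresis of 6-FAM-labelled reporter fragments gives the signal; data fitted for gain over DMSO negative control. Source: HepG2 cells bearing transient multiple reporter transcription units, 24 h exposure.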

Assay [8] deals with Transcriptional activator Myb (Homo sapiens) (UniProt P10242). Briefly: ATG_Myb_CIS: Attagene CIS-FACTORIAL HepG2 Assay for human Myeloblastosis (Myb) Proto-Oncogene Transcription Factor (AID 2282986). The settings on record: HepG2 Attagene CIS-FACTORIAL Myb reporter transcription; actives raise or lower the signal. In a few lines: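 Fluorescence signals from capillary electrophoresis of RT-PCR-amplified reporter cDNA give the read-out. Cells: HepG2 transfected with multiple cis-regulated reporter units. Exposure lasts 24 hours; DMSO defines baseline for gain or loss of signal.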
Sequence of Transcriptional activator Myb (Homo sapiens) (P10242 whole entry, looked up): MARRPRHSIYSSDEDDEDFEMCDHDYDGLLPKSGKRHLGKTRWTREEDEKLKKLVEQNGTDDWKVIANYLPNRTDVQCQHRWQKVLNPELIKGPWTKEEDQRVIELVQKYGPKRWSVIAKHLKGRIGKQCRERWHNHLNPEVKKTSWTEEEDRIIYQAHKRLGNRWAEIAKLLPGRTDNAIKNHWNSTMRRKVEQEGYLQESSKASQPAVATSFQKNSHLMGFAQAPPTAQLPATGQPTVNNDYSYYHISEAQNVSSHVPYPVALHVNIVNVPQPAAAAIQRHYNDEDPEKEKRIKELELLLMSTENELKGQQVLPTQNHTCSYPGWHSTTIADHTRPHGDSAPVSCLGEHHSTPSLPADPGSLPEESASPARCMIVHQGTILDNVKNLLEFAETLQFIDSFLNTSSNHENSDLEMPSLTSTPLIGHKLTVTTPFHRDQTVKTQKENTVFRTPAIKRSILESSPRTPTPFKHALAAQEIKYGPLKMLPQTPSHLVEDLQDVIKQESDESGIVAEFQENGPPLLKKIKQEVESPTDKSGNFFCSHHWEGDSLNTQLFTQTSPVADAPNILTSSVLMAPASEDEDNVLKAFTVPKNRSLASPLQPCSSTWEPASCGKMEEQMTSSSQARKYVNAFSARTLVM

Assay [9] has as its target Nuclear respiratory factor 1 (Homo sapiens) (UniProt Q16656). Briefly: ATG_NRF1_CIS: Attagene CIS-FACTORIAL HepG2 Assay for human Nuclear Respiratory Factor 1 (NRF1) Orphan Gene (AID 2282987). Particulars: HepG2 NRF1 cis-element reporter, Attagene multiplex; actives raise or lower the signal. The essentials:
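Transcriptional reporter readout, one component of a 52-endpoint multiplexed HepG2 panel. Exposure 24 h; mRNA detected via RT-PCR and fluorescent capillary electrophoresis; fitting in both directions against DMSO.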

Assay [10] is described as follows: ATG_NFI_CIS: Attagene CIS-FACTORIAL HepG2 Assay for human Nuclear Factor I (NFI) (AID 2282989). The settings on record: HepG2 cis-regulatory reporter, NFI response element transcription; actives raise or lower the signal. In a few lines:
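Read-out: reporter mRNA via RT-PCR plus capillary electrophoresis with fluorescence detection. Transiently transfected HepG2 (endogenous TF activity on cis promoters), 24 h compound exposure; gain or loss of signal fitted against DMSO.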

Assay [11] concerns the target Myc proto-oncogene protein (Homo sapiens) (UniProt P01106). Briefly: ATG_Myc_CIS: Attagene CIS-FACTORIAL HepG2 Assay for human Myelocytomatosis (Myc) Proto-Oncogene Transcription Factor (AID 2282990). The settings on record: HepG2, Attagene cis-reporter transcription factor activity; actives raise or lower the signal. In a few lines: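 Read-out: fluorescent reporter mRNA fragments resolved by capillary electrophoresis after RT-PCR. Human HepG2 liver cells carried transfected cis-element reporter units and were dosed for 24 h. Gain or loss of signal fitted relative to DMSO baseline.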

Assay [12] is described as follows: ATG_NF_kB_CIS: Attagene CIS-FACTORIAL HepG2 Assay for human Nuclear Factor Kappa B (NF-kB) (AID 2282991). The settings on record: HepG2 Attagene cis-factorial NF-kB reporter mRNA; actives raise or lower the signal. In a few lines:
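HepG2, transient multi-reporter transfection, cis promoter elements (endogenous TFs). 24 h exposure. Total RNA → RT → PCR → 6-FAM label → HpaI → CE. Gain/loss vs DMSO.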

A short description of assay [13]: ATG_NRF2_ARE_CIS: Attagene CIS-FACTORIAL HepG2 Assay for human Nuclear Factor Erythroid 2 Related Factor 2 (NFR2) response to Antioxidant Response Elements (ARE) (AID 2282992).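 For AC50: reporter mRNA level measured by RT-PCR and capillary electrophoresis fluorescence.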 The settings on record: HepG2 Attagene ARE/NRF2 reporter, transcription factor activity; actives raise or lower the signal. In a few lines:
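Multiplexed reporter mRNA profiling in HepG2 after a 24 h chemical exposure. Curves fitted in both directions relative to DMSO negative control.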

The nature of assay [14]: ATG_Oct_MLP_CIS: Attagene CIS-FACTORIAL HepG2 Assay for human Octamer-Binding Transcription Factor (Oct) (AID 2282993). The settings on record: HepG2 Attagene cis-factorial Oct reporter, mRNA; actives raise or lower the signal. The essentials:
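Read-out: reporter mRNA via RT-PCR plus capillary electrophoresis of 6-FAM-labelled fragments. Transiently transfected HepG2, 24 h exposure, endogenous TF activity on cis elements. Gain or loss of signal fitted relative to DMSO.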

Assay [15] deals with Cellular tumor antigen p53 (Homo sapiens) (UniProt P04637). The assay is described as follows: ATG_p53_CIS: Attagene CIS-FACTORIAL HepG2 Assay for human p53 Transcription Factor (AID 2282994). The settings on record: HepG2 p53 cis-element reporter, Attagene mRNA; actives raise or lower the signal. The essentials:
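Multiplexed reporter mRNA assay in human HepG2 liver cells; cis-regulated units report endogenous factor activity. Values come from bidirectional curve fitting against DMSO negative control after 24 h treatment.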

In assay [16] the target is Nuclear receptor subfamily 4 group A member 2 (Homo sapiens) (UniProt P43354). Briefly: ATG_NURR1_TRANS: Attagene TRANS-FACTORIAL HepG2 Assay for human Nuclear Receptor Related Protein 1 (NURR1) (AID 2282985; active = hit-call score of the fitted dose curve at least 0.9, where 1 is the maximum). The settings on record: HepG2 Attagene TRANS reporter, mRNA readout. The essentials:
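HepG2 / transient MRTU transfection / 24 h compound exposure / RT-PCR + CE fluorescence of reporter mRNA / gain-of-signal vs DMSO.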

Assay [17] can be described thus: BSK_3C_TissueFactor: BioMAP Diversity Plus: 3C Assay for Tissue Factor Biomarker Activity (AID 2282997). The settings on record: BioMAP 3C HUVEC, tissue factor biomarker readout; actives raise or lower the signal. The essentials:
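ELISA read-out of Tissue Factor levels on human umbilical vein endothelium collected 24 h after chemical dosing. Gain or loss of signal was fitted relative to DMSO.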

Assay [18] can be described thus: BSK_3C_uPAR: BioMAP Diversity Plus: 3C Assay for Urokinase-type plasminogen activator receptor (uPAR) Biomarker Activity (AID 2282998). The settings on record: BioMAP 3C HUVEC, uPAR biomarker ELISA; actives raise or lower the signal. In a few lines: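 HUVEC primary cells; 24 h post-dose; uPAR by ELISA; gain or loss of signal fitted bidirectionally vs DMSO baseline.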
(An ELISA detects its analyte on a solid surface through an enzyme-linked reagent.)

Assay [19] can be described thus: BSK_3C_VCAM1: BioMAP Diversity Plus: 3C Assay for Vascular cell adhesion molecule 1 (VCAM1) Biomarker Activity (AID 2282999). Particulars: BioMAP 3C HUVEC, VCAM1 ELISA, cytokine-stimulated; actives raise or lower the signal. The essentials:
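Human umbilical vein endothelial cells (3C system), biomarker read by ELISA 24 h after dosing; bidirectional fit against DMSO baseline. Cytotoxicity tracked by SRB total-protein staining in parallel cultures at biomarker time.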

Sequence of Oxysterols receptor LXR-beta (Homo sapiens) (P55055 whole entry, looked up, the tested form may be a part): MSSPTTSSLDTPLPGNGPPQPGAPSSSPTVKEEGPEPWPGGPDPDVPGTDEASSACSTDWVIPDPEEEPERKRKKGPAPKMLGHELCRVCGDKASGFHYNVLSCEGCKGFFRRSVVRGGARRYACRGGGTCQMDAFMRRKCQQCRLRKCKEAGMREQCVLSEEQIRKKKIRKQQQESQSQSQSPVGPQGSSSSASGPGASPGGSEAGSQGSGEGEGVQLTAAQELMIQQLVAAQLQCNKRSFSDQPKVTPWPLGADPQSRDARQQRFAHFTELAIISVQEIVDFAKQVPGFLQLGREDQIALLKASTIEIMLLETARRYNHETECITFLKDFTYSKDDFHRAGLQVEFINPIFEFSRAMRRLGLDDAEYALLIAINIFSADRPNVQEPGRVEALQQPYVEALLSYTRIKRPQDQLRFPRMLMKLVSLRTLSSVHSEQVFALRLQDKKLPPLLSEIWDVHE
Sequence of Hepatocyte nuclear factor 4-alpha (Homo sapiens) (P41235 whole entry, looked up, the tested form may be a part): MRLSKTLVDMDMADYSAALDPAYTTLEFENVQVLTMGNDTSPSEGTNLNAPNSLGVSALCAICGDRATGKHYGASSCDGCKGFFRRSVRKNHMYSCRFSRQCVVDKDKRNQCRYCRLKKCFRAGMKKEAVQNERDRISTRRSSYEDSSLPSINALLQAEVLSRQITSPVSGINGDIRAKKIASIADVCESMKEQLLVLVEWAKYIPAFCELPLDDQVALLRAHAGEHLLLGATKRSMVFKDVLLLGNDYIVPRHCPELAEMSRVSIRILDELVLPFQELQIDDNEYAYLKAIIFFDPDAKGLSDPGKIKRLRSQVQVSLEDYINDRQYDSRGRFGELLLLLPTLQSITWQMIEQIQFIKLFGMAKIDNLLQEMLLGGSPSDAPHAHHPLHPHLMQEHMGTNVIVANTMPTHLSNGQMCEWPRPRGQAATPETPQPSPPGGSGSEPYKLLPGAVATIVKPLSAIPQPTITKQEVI
Sequence of Nuclear respiratory factor 1 (Homo sapiens) (Q16656 whole entry, looked up): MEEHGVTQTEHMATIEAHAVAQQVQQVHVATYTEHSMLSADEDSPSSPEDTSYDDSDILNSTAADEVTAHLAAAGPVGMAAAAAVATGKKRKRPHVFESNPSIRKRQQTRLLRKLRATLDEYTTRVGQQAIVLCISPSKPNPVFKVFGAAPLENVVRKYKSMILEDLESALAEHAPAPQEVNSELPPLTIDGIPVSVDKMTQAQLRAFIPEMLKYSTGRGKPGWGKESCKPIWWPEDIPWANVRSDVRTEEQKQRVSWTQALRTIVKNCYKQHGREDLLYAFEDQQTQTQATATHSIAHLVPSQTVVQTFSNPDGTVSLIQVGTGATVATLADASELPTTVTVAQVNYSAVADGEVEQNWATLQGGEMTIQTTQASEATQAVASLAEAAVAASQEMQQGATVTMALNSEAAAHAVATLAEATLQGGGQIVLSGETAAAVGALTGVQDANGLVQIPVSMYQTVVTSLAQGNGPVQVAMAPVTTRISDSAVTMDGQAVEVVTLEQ
Sequence of Estrogen-related receptor gamma (Homo sapiens) (P62508 whole entry, looked up, the tested form may be a part): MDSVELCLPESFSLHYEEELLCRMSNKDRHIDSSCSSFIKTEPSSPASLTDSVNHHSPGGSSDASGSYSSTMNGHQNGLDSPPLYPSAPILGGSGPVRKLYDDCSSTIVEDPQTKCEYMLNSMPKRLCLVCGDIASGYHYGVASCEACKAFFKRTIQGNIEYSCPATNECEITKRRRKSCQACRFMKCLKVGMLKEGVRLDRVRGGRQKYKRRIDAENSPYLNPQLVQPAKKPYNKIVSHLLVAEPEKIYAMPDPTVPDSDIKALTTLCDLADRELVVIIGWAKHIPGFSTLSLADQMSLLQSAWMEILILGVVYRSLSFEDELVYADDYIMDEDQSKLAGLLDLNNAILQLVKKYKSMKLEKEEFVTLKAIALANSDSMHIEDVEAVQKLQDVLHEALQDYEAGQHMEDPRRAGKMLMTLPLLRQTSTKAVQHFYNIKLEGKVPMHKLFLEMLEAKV
Sequence of Myc proto-oncogene protein (Homo sapiens) (P01106 whole entry, looked up, the tested form may be a part): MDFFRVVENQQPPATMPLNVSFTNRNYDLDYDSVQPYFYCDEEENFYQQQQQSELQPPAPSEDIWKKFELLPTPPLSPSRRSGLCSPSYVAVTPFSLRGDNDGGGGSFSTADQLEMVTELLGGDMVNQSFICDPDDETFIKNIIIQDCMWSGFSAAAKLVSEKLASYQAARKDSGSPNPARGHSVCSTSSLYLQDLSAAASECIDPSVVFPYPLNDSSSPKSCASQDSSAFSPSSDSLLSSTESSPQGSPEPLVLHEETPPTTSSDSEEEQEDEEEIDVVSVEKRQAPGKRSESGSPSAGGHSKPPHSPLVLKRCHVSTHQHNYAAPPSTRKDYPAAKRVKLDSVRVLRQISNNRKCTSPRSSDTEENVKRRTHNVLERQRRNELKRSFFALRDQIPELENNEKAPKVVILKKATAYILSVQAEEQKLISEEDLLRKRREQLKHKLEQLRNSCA
Sequence of Cellular tumor antigen p53 (Homo sapiens) (P04637 whole entry, looked up): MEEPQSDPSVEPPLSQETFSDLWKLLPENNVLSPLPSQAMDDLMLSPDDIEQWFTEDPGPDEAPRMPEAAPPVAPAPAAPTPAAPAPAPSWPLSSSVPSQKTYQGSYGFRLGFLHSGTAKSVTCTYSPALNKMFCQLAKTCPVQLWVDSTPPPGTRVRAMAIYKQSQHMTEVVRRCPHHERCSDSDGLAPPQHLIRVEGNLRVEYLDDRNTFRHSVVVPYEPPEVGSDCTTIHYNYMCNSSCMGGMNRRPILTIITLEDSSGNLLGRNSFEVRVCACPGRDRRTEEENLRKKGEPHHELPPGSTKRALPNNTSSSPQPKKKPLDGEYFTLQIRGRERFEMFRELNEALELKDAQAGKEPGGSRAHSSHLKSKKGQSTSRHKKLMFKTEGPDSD
Sequence of Glucocorticoid receptor (Homo sapiens) (P04150 whole entry, looked up, the tested form may be a part): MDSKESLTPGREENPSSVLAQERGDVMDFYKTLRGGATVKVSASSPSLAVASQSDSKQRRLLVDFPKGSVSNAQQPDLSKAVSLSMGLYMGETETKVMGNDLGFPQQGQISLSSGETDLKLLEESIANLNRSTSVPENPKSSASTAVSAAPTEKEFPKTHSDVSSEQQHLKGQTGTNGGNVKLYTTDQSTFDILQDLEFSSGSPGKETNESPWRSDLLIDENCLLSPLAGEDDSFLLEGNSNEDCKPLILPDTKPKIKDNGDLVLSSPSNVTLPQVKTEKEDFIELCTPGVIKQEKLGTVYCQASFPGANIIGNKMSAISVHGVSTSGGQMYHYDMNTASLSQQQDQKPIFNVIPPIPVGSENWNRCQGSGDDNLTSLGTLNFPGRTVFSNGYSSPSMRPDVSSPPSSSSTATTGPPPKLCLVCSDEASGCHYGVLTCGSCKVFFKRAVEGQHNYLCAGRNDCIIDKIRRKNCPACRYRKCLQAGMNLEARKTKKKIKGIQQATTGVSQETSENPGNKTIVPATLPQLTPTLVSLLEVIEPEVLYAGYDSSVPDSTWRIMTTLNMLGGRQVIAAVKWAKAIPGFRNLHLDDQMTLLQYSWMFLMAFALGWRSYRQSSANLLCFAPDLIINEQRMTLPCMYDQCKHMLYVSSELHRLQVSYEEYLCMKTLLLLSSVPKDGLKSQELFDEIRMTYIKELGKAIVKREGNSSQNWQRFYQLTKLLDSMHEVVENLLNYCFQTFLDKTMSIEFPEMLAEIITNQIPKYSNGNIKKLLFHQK
Sequence of Nuclear receptor subfamily 4 group A member 2 (Homo sapiens) (P43354 whole entry, looked up): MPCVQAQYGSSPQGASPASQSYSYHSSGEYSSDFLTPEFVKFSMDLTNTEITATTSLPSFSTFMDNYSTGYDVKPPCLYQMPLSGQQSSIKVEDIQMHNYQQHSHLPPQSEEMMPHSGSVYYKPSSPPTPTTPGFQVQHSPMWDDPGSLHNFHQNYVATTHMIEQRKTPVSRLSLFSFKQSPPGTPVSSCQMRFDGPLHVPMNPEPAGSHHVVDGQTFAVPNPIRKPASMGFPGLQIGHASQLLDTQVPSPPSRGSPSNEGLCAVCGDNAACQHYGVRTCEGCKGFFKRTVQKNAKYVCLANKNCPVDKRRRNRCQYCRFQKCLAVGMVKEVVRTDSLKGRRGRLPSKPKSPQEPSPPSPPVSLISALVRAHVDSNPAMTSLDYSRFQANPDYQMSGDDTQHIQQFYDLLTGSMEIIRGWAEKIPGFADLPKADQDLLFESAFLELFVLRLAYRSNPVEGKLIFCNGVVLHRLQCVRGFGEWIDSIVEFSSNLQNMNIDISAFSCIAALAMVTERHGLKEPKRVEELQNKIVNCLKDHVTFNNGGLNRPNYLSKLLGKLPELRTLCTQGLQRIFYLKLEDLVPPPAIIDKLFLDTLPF

Turning to `CN(C)c1ccc(C=O)cc1`, the outcome in assay [1], in assay [2], in assay [3], in [4], in assay [5] and in assay [6] was inactive. Moreover, the outcome in assay [7], in [8], in assay [9], in assay [10], in assay [11] and in assay [12] was inactive. For the same molecule, the outcome in assay [13], in assay [14] and in assay [15] was inactive.
A word on the AC50: it is the concentration giving half of the maximal activity seen. For `O=S1(=O)CC(Cl)(Cl)C(Cl)(Cl)C1`, the molecule was classed as inactive in [1], in assay [2], in assay [3], in assay [4], in assay [5] and in assay [7]. The call in [16], in assay [8], in [9], in assay [10], in [11] and in [14] was inactive. In addition, the AC50 was 485 nM (active) in [13]; 2670 nM (active) in assay [15]; 556 nM (active) in assay [17]; 695 nM (active) in assay [18]; 618 nM (active) in [19].
For the molecule `C=CC(=O)OCC(CO)(COC(=O)C=C)COC(=O)C=C`, the call in assay [1], in assay [4], in assay [5], in assay [6], in assay [16] and in assay [9] was inactive. Further, the outcome in assay [10], in [11], in assay [13] and in [14] was inactive. The half-maximal activity concentration (AC50) was 180000 nM (active) in assay [8], 137 nM (active) in assay [17], 443 nM (active) in [18] and 47.8 nM (active) in [19].
With `C1COCO1`, the molecule was classed as inactive in assay [1], in assay [4], in assay [6], in assay [7], in [8] and in [9]. For the same molecule, the molecule was classed as inactive in assay [10], in assay [11], in [13] and in [14].
In the case of `C=C(C)C(=O)OCCOCCOC(=O)C(=C)C`, the molecule was called inactive in assay [1], in assay [6], in assay [7], in [8], in [9] and in assay [10]. Besides, the molecule was called inactive in assay [11], in assay [12], in [13] and in [14].
